Assay results from PubChem BioAssay (NCI).
The panel holds about 83,000 compounds, 20% with a hit somewhere; the sample as a whole holds those more often.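 Cells were grown in 96-well plates and exposed to the test compound at a single concentration for 48 hours; results are reported as percent growth, with values below 10 considered active.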 Unmarked numbers belong to inactive results. Active and inactive are the calls of the source.

How the values were obtained:
Test in all cases: NCI-60 one-dose screen, 48 h (100 = growth as untreated, 0 = no growth, -100 = all killed)
Details in all cases: 10 µM unless noted
[1] = test system: HCT-15 colon
[2] = test system: HT29 colon
[3] = test system: SNB-75 CNS
[4] = test system: SNB-19 CNS
[5] = test system: U251 CNS
[6] = test system: PC-3 prostate
[7] = test system: SK-MEL-5 melanoma
[8] = test system: UACC-62 melanoma
[9] = test system: LOX IMVI melanoma
[10] = test system: SK-MEL-28 melanoma

Row | SMILES | growth [1] | growth [2] | growth [3] | growth [4] | growth [5] | growth [6] | growth [7] | growth [8] | growth [9] | growth [10]
1 | O=CN1N=C(c2ccc(Nc3ccnc4cc(Cl)ccc34)cc2)CC1c1ccc(Cl)cc1 (stereo not given) | 16.4% | 5.55% (active) | 4.26% (active) | 44.5% | 27.6% | 32.3% | -27.4% (active) | 28.7% | 32% | 39.2%
2 | COc1ccc(-n2cnc3cc(C(=O)N4CCCCC4)ccc32)cc1 | 104% | 102% | 86.6% | 94.3% | 96.6% | 94.6% | 102% | 101% | 97.9% | 99.1%
3 | CC1CC=CCC1C1OCC(C)(C)CO1 (stereo not given) | 97.9% | 109% | 90% | 102% | 92.9% | 94.9% | 104% | 102% | 69.9% | 105%
4 | Cc1nn2c(/C=C3/C(=O)Nc4cc(Cl)ccc43)c(-c3ccccc3)nc2s1 | 37.8% | 36.6% | -20.2% (active) | 54% | -19.9% (active) | 51.1% | -24.7% (active) | -25.4% (active) | -33.3% (active) | -49.4% (active)
5 | CCc1nn2c(-c3ccc(Cl)cc3C)c(-c3cc(OC)c(OC)c(OC)c3)nc2s1 | 69.8% | 66.8% | 3.79% (active) | 56.8% | 89.7% | 64.1% | 70.3% | 60% | 77.1% | 80.8%
6 | COC(=O)[C@H](Cc1cn(C)cn1)NC(=O)[C@@H](NC(=O)Nc1cc(C(F)(F)F)cc(C(F)(F)F)c1)C(C)C | -87.6% [100 µM] (active) | -81.4% [100 µM] (active) | -99.8% [100 µM] (active) | -90.3% [100 µM] (active) | -95.3% [100 µM] (active) | -89.6% [100 µM] (active) | -95.4% [100 µM] (active) | -93.1% [100 µM] (active) | -79.5% [100 µM] (active) | -96.5% [100 µM] (active)
7 | Cc1nn(-c2nc3ccccc3s2)c(C)c1Oc1ccccc1O | 29.4% | 50.1% | 78.7% | 80% | 33.9% | 67% | 54.6% | 39% | 30.1% | 22.1%
8 | C=C1CCC2C3(C)COC(c4ccccc4)OC3CCC2(C)C1C/C=C1/C(=O)OCC1OC(C)=O (stereo not given) | 79.1% | 65.7% | 75.3% | 95.6% | 71.2% | 78.5% | 60.7% | 90.2% | 12.3% | 118%
9 | C=CCN(/C=C/CN(CC=C)CC=C)CC=C | 100% | 100% | 85.8% | 97.8% | 97.3% | 89.4% | 109% | 101% | 103% | 98.5%
10 | COc1ccc(C2=NN(C(C)=O)C(c3c(C)nn(-c4ccccc4)c3N3CCOCC3)C2)cc1 (stereo not given) | 103% | 101% | 74.4% | 85.8% | 89.3% | 79.7% | 97.6% | 87.8% | 97.8% | 108%
11 | CCCCCCC(CC#N)(CCC)CCCC (stereo not given) | 108% | 111% | 88.7% | 100% | 104% | 92.2% | 105% | 101% | 89.8% | 104%
12 | COc1ccc(Cl)cc1Nc1nc(C(F)(F)F)ccc1C(=O)N/N=C/c1c(Cl)cccc1Cl | 30.6% | 52.1% | 63.5% | 55.5% | 29.1% | 48.5% | 13.4% | 52.9% | 32.3% | 62.2%
